Screening data deposited in PubChem BioAssay by National Center for Advancing Translational Sciences (NCATS).
Most compounds without a hit are left out; they make up all but 19% or so of the library.
TDP1 cell CPT – growth inhibition of DT40 Tdp1-/-;hTDP1 cells with camptothecin (screen for TDP1 inhibitors) | chicken DT40 Tdp1-/-;hTDP1 cells + 20 nM CPT, ATP luminescence, 48 h | Potency, µM (top dose mostly 46.2 µM), inactives show top-dose activity change, negative = growth inhibition, usual class: inhibitors | 12% of 420,000 active | AID 686979; also: nearly all actives have a fitted effect of over 55% in size
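Chicken DT40 Tdp1-/- cells stably complemented with human TDP1 were seeded at 400 cells/well in medium containing 20 nM camptothecin, exposed to pin-transferred compounds, and grown at 37 °C for at least 48 hr. Viability was read as ATP luminescence.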
RORg inh – inhibitors of mouse ROR gamma transcriptional activity. Drosophila S2 Gal4-RORgamma UAS-luciferase reporter, 20 h. Potency, µM (series often up to 53.6 µM), inactives show at the top dose activity change, negative = inhibition, most hits filed as inhibitors. 5.4% of 310,000 active. AID 2551; also: nearly all actives have a fitted effect of over 60% in size
Target sequence (P51450 whole entry, looked up, the tested form may be a part): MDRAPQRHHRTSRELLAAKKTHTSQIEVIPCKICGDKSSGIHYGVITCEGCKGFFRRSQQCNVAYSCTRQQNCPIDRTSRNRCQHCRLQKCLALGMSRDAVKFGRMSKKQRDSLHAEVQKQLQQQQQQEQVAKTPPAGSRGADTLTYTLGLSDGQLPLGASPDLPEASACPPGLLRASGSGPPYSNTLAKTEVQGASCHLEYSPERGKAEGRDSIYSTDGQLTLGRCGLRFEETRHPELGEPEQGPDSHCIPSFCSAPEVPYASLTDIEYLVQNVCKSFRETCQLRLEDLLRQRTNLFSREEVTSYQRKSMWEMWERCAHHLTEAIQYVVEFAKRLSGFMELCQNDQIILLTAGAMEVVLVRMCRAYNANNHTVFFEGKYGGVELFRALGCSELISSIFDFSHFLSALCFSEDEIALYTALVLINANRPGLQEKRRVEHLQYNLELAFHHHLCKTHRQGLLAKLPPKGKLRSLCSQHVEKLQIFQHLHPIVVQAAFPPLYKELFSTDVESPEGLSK
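Read-out: Photinus luciferase luminescence; inhibitors lower reporter signal. Insect Schneider cells with Gal4-ROR gamma fusion under metallothionein promoter, UAS reporter; 700 uM final copper sulfate induction, 20 hr, ambient temperature.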
VP16 counter – Gal4-VP16 reporter inhibition counter-screen; Drosophila S2 Gal4-VP16 UAS-luciferase, luminescence, 20 h; Potency, µM (highest dose often 53.6 µM), for the others: at the highest dose activity, negative = inhibition, actives largely listed as inhibitors; 3.5% of 310,000 active; AID 2546;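 also: Gal4-VP16 expression switched on by copper sulfate through the metallothionein promoter; nearly all actives have a fitted effect of over 50% in size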
DT40 TDP1 no CPT – qHTS for Inhibitors of human tyrosyl-DNA phosphodiesterase 1 (TDP1): qHTS in cells in absence of CPT; DT40 Tdp1-/- hTDP1 cells, no CPT, ATP luminescence, 48 h; Potency, µM (doses to about 46.2 µM), without a hit: top-dose activity change, negative = growth inhibition, actives largely listed as inhibitors; 15% of 420,000 active; also: nearly all actives have a fitted effect of over 55% in size
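Growth kinetics read by CellTiter-Glo luminescence after ≥48 hr at 37 °C. Cells: DT40 Tdp1-/- stably carrying human TDP1, 400 per well, compound exposure in the absence of CPT (DMSO vehicle).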
TDP1 block – TDP1 (human) enzyme inhibition. Q9NUW8. recombinant TDP1, AlphaScreen DNA substrate cleavage. Potency, µM (highest dose often 130 µM), for inactives: top-dose activity change, negative = inhibition, usual class: inhibitors. 0.28% of 350,000 active; also: nearly all actives have a fitted effect of over 40% in size
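Recombinant E. coli-expressed Tdp1 (1 nM) preincubated with compound 15 min at RT, then 5'-biotin/3'-phosphotyrosine-FITC DNA substrate (15 nM) added for 5 min. AlphaScreen beads (10 ug/ml) added, 10 min RT; tyrosine-FITC cleavage read as signal loss.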
* = called active by the depositor; [ ] = another dose, or the depositor's remark. Calls follow the shape of the dose curve; as a rule, active = well fitted curve in the direction sought with a large enough effect; inconclusive = small, poorly fitted or top-dose-only effect, or another doubt; inactive = no such curve, though single readings can be large; an effect the other way counts as inactive or inconclusive. % is scaled to controls: 0 for no effect and ±100 for the full control effect; potency is read from the fitted curve at half-maximal effect.

COc1cccc(C2c3[nH]c4ccccc4c3CCN2Cc2cnc(C)s2)c1OC (stereo unspecified) was read as TDP1 cell CPT inconclusive, RORg inh -18.9%, VP16 counter 0.5%, DT40 TDP1 no CPT 14.6µM* and TDP1 block 5.4%.
CN(C)C=C1C(=O)c2ccccc2C1=O was read as TDP1 cell CPT inconclusive, RORg inh 18.3%, VP16 counter 2.1%, DT40 TDP1 no CPT inconclusive and TDP1 block 3.3%.
Screening O=C(C[n+]1cc(-c2ccc(Br)cc2)n2c1CCCCC2)c1ccccc1 returned TDP1 cell CPT inconclusive, RORg inh 44.1%, VP16 counter -1.7%, DT40 TDP1 no CPT 16.4µM* and TDP1 block 4.8%.
For COc1ccccc1CN1CC(C(=O)NCC2CCCO2)CC1=O (stereo unspecified) the results were TDP1 cell CPT -3.6%, RORg inh 1.3%, VP16 counter -0.8%, DT40 TDP1 no CPT -17.7% and TDP1 block -2.1%.
Screening CC(=O)N1C(c2ccccc2O)C[C@]2(C)CC(=O)NC12 (stereo partly specified) returned TDP1 cell CPT 0.6%, RORg inh 9.7%, VP16 counter -3.9%, DT40 TDP1 no CPT 2.5% and TDP1 block 2.7%.
`N#C/C(=C\c1ccccc1)C(=O)NCc1ccc(F)cc1` gave TDP1 cell CPT inconclusive, RORg inh 1.2%, VP16 counter -16.4%, DT40 TDP1 no CPT inconclusive and TDP1 block -9.8%.
Screening COc1ccc(-c2csc3nc(-c4ccccc4OC)oc(=O)c23)cc1 returned TDP1 cell CPT 20.6µM*, RORg inh 11.2µM*, VP16 counter -19.1%, DT40 TDP1 no CPT 23.1µM* and TDP1 block 0.0%.
For OCCCN=c1cc(-c2ccccc2)oc2ccc(Cl)cc12 the results were TDP1 cell CPT inconclusive, RORg inh -21.7%, VP16 counter -7.4%, DT40 TDP1 no CPT 18.4µM* and TDP1 block 7.9%.
For Cc1cc(NC(=O)CSc2nc3sc(C)c(C)c3c(=O)n2C2CCCC2)no1 the results were TDP1 cell CPT 9.2µM*, RORg inh -4.0%, VP16 counter -1.7%, DT40 TDP1 no CPT -28.8% and TDP1 block -2.5%.
For Cn1c(SCC(=O)NCc2ccccc2)nc2ccccc21 the results were TDP1 cell CPT -28.2%, RORg inh 4.8%, VP16 counter -1.3%, DT40 TDP1 no CPT -12.4% and TDP1 block 1.0%.
CC(=O)Nc1ccc(S(=O)(=O)Nc2ccc3c(c2)OCCO3)cc1Cl was read as TDP1 cell CPT inconclusive, RORg inh inconclusive, VP16 counter 12.6µM*, DT40 TDP1 no CPT 7.31µM* and TDP1 block -1.3%.
Screening CN(C)c1ccc(-c2ccnc3c2CC(C)(C(=O)Nc2ccccc2)O3)cc1 (stereo unspecified) returned TDP1 cell CPT 3.0% and DT40 TDP1 no CPT -22.3%.
Screening CC1=NN(C(=O)c2ccc(Cn3nc(C)c(Br)c3C)cc2)C(O)(C(F)(F)F)C1 (stereo unspecified) returned TDP1 cell CPT 0.82µM*, RORg inh inconclusive, VP16 counter 12.6µM*, DT40 TDP1 no CPT 0.581µM* and TDP1 block 0.0%.
Screening Cc1cc(C)cc(NC(=O)c2sc3nc4n(c(=O)c3c2C)N=C(c2ccc(F)cc2)CS4)c1 returned TDP1 cell CPT -17.4%, DT40 TDP1 no CPT -25.9% and TDP1 block 3.4%.
Cn1nc(C(=O)Nc2ccc(S(=O)(=O)N3CCCCC3)cc2)ccc1=O was read as TDP1 cell CPT inconclusive, RORg inh -7.4%, VP16 counter -3.0%, DT40 TDP1 no CPT 20.6µM* and TDP1 block 3.1%.
For FC(F)(F)c1cccc(NC(=S)NCc2ccccc2)c1 the results were TDP1 cell CPT 20.6µM*, RORg inh 4.47µM*, VP16 counter 12.6µM*, DT40 TDP1 no CPT 23.1µM* and TDP1 block 3.9%.
Screening C[C@H](CO)N1C[C@H](C)[C@@H](CN(C)S(=O)(=O)c2cccs2)Oc2ccc(NC(=O)C3CC3)cc2C1=O returned TDP1 cell CPT -12.4%, DT40 TDP1 no CPT -10.2% and TDP1 block -1.5%.
Screening Cc1ccc2cc(CN(Cc3ccco3)C(=O)C3CCCCC3)c(=O)[nH]c2c1C returned TDP1 cell CPT inconclusive, RORg inh -0.4%, VP16 counter -3.7%, DT40 TDP1 no CPT inconclusive and TDP1 block 7.3%.
